From PubChem BioAssay come the findings set out here.

Calls of active or inactive are those of the source.

One experiment addresses Albumin (Bos taurus) (UniProt P02769). The experiment in a line: bovine serum albumin binders on microarray, profiling panel, artefact control for SMM control protein annotation, biochemical, small-molecule microarray, Alexa647 label, 635/667 nm fluorescence (AID 1118).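 Also: score merges 667 nm emission intensity and signal-to-noise per printed compound spot.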 The note with it: BSA-A647 binding, fluorescence 635 nm, higher = more signal.
Experiment [1] in a line: small-molecule microarray binders of probe aXIP, primary screen, biochemical, NeuroSMM set, 635/667 nm fluorescence (AID 1119).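 Also: probe is the protein aXip251-270 applied at 1 µg/mL to compound-printed slides; binding of probe to printed compounds measured as 667 nm fluorescence plus signal to noise.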 The note with it: higher = more signal, called active from +8 up or from −8 down.
A short description of experiment [2]: small-molecule binders of probe aNOTCH3, primary screen, biochemical, small-molecule microarray, 635/667 nm fluorescence (AID 1120).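 Also: probe is a biotin-tagged antibody raised against NOTCH3 rather than NOTCH3 protein; score merges spot fluorescence near 667 nm with spot signal to noise.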 The note with it: higher = more signal.
A short description of experiment [3]: small-molecule binders of probe aNOTCH2, primary screen, biochemical, small-molecule microarray, 635/667 nm fluorescence (AID 1121).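 Also: score merges feature fluorescence read at 667 nm with its signal to noise.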 The note with it: higher = more signal.
Experiment [4] deals with Carbonic anhydrase 2 (Homo sapiens) (UniProt P00918). The experiment is described as follows: CAII small-molecule binders, profiling panel, biochemical, small-molecule microarray, Alexa647-labelled CAII (AID 1122). The following applies: CAII-A647 binding fluorescence, higher = more signal.
The nature of experiment [5]: COS7 lysate on small-molecule microarray, probe aHis, 635 nm (AID 1123).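 Also: z-score combines 667nm fluorescence intensity with signal-to-noise per printed compound spot.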 The following applies: COS7 cell lysate, fluorescence, higher = more signal.
Experiment [6] is described as follows: compound binding in COS7 lysate, probe aLAP1, primary screen, cell lysate, small-molecule microarray (AID 1124).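 Also: lysate comes from COS7 cells expressing LAP1 and is applied at 0.3 µg/mL; score merges spot fluorescence near 667 nm with signal-to-noise over triplicate slides.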 The following applies: probe aLAP1, fluorescence, higher = more signal.
Another experiment relates to Sam68 (KHDRBS1). The experiment is described as follows: Sam68 small-molecule binders, primary screen, biochemical, small-molecule microarray, 635 nm fluorescence (AID 1125).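 Also: score merges 667 nm channel intensity with signal to noise over triplicate slides.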 The note with it: small-molecule microarray binding, higher = more signal.
Experiment [7] has as its system Chordin-like protein 2 (CHRDL2). The experiment in a line: CHRDL2 small-molecule binders, primary screen, biochemical, small-molecule microarray, 635 nm fluorescence (AID 1126).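 Also: printed compound slides probed with Chrdl2 protein at 4 µg/mL for 1 h at 4 C; score merges 667 nm emission intensity with signal to noise over three replicate slides.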 The following applies: small-molecule microarray binding, fluorescence 635 nm; higher = more signal.
Experiment [8] deals with Concanavalin-A (Canavalia ensiformis) (UniProt P02866). The experiment in a line: ConA small-molecule binders, primary screen, artefact control for SMM control protein annotation, biochemical, small-molecule microarray, Alexa647 label, 635 nm (AID 1127).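 Also: z combines 667 nm emission intensity with signal-to-noise across three replicate slides.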 The following applies: ConA-A647 binding fluorescence, higher = more signal.
Sequence of Concanavalin-A (Canavalia ensiformis) (P02866 whole entry, looked up): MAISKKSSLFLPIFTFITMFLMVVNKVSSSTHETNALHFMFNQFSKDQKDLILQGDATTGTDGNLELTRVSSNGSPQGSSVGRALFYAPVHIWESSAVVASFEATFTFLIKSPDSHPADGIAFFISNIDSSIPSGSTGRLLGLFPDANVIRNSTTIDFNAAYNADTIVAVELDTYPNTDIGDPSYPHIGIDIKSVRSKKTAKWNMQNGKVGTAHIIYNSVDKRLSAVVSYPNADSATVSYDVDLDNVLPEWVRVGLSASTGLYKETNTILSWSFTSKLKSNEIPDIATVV

Sequence of Albumin (Bos taurus) (P02769 whole entry, looked up): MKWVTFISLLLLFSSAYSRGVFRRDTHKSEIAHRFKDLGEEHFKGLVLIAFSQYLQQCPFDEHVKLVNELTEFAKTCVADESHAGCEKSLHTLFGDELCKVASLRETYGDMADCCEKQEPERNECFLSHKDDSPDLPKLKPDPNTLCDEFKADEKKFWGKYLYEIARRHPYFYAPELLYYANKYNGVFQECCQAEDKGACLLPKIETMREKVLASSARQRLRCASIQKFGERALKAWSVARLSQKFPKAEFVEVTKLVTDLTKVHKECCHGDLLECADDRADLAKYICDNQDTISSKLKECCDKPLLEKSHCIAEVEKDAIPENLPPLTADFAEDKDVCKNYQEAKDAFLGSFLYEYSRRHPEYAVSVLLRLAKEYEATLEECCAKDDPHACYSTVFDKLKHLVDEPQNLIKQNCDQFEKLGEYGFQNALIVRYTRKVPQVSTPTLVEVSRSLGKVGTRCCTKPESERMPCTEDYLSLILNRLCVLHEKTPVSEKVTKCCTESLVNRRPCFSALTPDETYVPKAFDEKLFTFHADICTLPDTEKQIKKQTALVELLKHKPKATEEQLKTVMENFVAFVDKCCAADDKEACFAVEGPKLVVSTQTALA

Turning to `COc1ccc(C#Cc2ccc3c(c2)[C@]2(C(=O)N3)[C@H](C(=O)O)[C@H]3C(=O)O[C@H](c4ccccc4)[C@H](c4ccccc4)N3[C@@H]2c2ccccc2OCCO)cc1`, the composite z-score was 0.594 with Albumin (Bos taurus); -0.301 in [2]; -0.0069 in experiment [3]; 0.509 in experiment [4]; 1.08 in [5]; 0.387 in experiment [6]. For the same compound, the composite z-score in the experiment with Sam68 (KHDRBS1) was 1.31; in experiment [7] it was 0.117; in [8] it was 1.14. In addition, the composite Z-score in [1] was 0.493 (inactive).

As for `CN1C(=O)C2C=CC(C(O)c3ccc(-c4ccccc4)s3)N(NC(=O)OC(C)(C)C)C2C1=O` (stereo not given), the composite z-score in the experiment with Albumin (Bos taurus) was 0.886; in experiment [2], 0.435; in [3] it was 0.164; in [4] it was 0.689; in experiment [5] it was 1.65; in experiment [6], 0.714. In addition, the figures for the composite z-score (with Sam68 (KHDRBS1); in [7]; in [8]) were 1.23, 0.0094 and 0.996, respectively. For the same compound, the composite Z-score in [1] was 0.43 (inactive).

`C#CCN1[C@@H](Cc2ccccc2)C(=O)O[C@H](Cc2ccccc2)[C@@H]1/C=C/C1CC1`: the composite z-score with Albumin (Bos taurus) was -0.215; in [2], 0.0999; in experiment [3], -0.126; in [4] it was 0.486; in [5] it was 0.92; in [6], -0.103. The results for the composite z-score (with Sam68 (KHDRBS1); in experiment [7]; in [8]) were 0.713, 0.646 and -0.741, respectively. For the same compound, the composite Z-score in [1] is 0.196 (inactive).

Turning to `C=CC[C@@]1(C(=O)N(C)C)N=C(c2ccc(OCCCO)cc2)O[C@@H]1c1ccccc1CN=[N+]=[N-]`, the composite z-score with Albumin (Bos taurus) was 0.738; in [2], 0.438; in experiment [3] it was 0.0674; in experiment [4], 0.397; in experiment [5] it was 2.48; in experiment [6] it was 0.71. In addition, the composite z-score in the experiment with Sam68 (KHDRBS1) was 1.33; in experiment [7], -0.201; in experiment [8], 1.12. For the same compound, in [1], the composite Z-score is 0.153 (inactive).

For `CC(C)(C)N1CC=CC23O[C@@H]4C=CCOC(=O)[C@@H]4[C@H]2C(=O)N(CCO)[C@@H]3C1=O` (stereo not given in full), the composite z-score with Albumin (Bos taurus) is 0.439; in [2] it was -0.446; in experiment [3], -0.196; in [4], 0.671; in experiment [5], 1.95; in experiment [6], -0.719. The composite z-score is -0.738 in the experiment on Sam68 (KHDRBS1), -2.63 in experiment [7] and -0.634 in [8]. In experiment [1], the composite Z-score is 0.256 (inactive).

`COC(=O)[C@@]1(Cc2ccc(OC)cc2)[C@H]2c3cc(C(=O)N4CCCC4)n(Cc4ccc(C(F)(F)F)nc4)c3C[C@H]2CN1C(=O)c1ccccc1`: the composite z-score in the experiment with Albumin (Bos taurus) was determined as 0.948; in experiment [2], 0.361; in [3], 0.0224; in experiment [4], 0.737; in experiment [5], 0.297; in experiment [6], 0.511. Further, the composite z-score in the experiment with Sam68 (KHDRBS1) was 0.524; in [7], -0.249; in [8], -0.308. Moreover, in experiment [1], the composite Z-score is -0.325 (inactive).

With `CCOC(=O)C[C@H]1[C@H](OC(=O)c2ccccc2-c2ccccc2)[C@@H](NC(=O)C2CCCCC2)c2cc(OCCCO)ccc2N1C(=O)c1ccc2ccccc2n1`, the composite z-score in the experiment with Albumin (Bos taurus) is 0.632; in experiment [2], 0.0553; in experiment [3], -0.037; in [4], 0.258; in [5], 0.249; in [6], 0.358. In addition, the composite z-score was 1.07 with Sam68 (KHDRBS1), 0.162 in [7] and -0.0181 in experiment [8]. For the same compound, the composite Z-score in experiment [1] is 0.0805 (inactive).

Consider `CCOC(=O)C[C@H]1[C@H](OC(=O)Cc2ccc3c(c2)OCO3)[C@@H](NC(=O)Cc2ccc(OC)cc2)c2cc(OCCCO)ccc2N1C(=O)Cc1ccc(OC)cc1`, for which the composite z-score with Albumin (Bos taurus) is 0.635; in [2], -0.143; in experiment [3], -0.172; in [4], 0.263; in [5] it was 0.428; in experiment [6] it was 0.0995. In addition, the composite z-score in the experiment on Sam68 (KHDRBS1) was 0.323; in experiment [7] it was -0.0366; in experiment [8] it was -0.117. In [1], the composite Z-score is 0.472 (inactive).

In the case of `CCCC#C[Si](O[C@H](CC)c1cn(Cc2ccccc2)nn1)(C(C)C)C(C)C`, the composite z-score with Albumin (Bos taurus) is 0.603; in experiment [2], 0.151; in [3] it was 0.0263; in experiment [4], 0.365; in experiment [5], 0.855; in [6], -0.193. Moreover, the composite z-score was found to be 0.793 with Sam68 (KHDRBS1), 0.379 in [7] and 0.572 in [8]. The composite Z-score in experiment [1] was 0.244 (inactive).

Regarding `COc1ccc([Si](C)(C)[C@H]2[C@H](CCO)O[C@@]3(C(=O)N(Cc4ccc(NC(=O)[C@H](C)O)cc4)c4ccccc43)[C@@H]2C)cc1`, the composite z-score with Albumin (Bos taurus) is 0.494; in [2], 0.0643; in experiment [3], -0.164; in experiment [4], 0.488; in experiment [5] it was 1.9; in [6], 0.0861. Moreover, the composite z-score in the experiment on Sam68 (KHDRBS1) worked out at 1.32; in experiment [7], 0.101; in experiment [8] it was 0.897. For the same compound, the composite Z-score in experiment [1] is 0.515 (inactive).

With `CC(=O)NCCCC[C@@H]1NC(=O)[C@H]2C[C@@H](C(=O)NCCCCCCNC(=O)CS)[C@@H](c3cccc(OCCO)c3)N2C1=O`, the composite z-score was -0.637 with Albumin (Bos taurus); -0.0647 in experiment [2]; -0.108 in experiment [3]; 0.592 in experiment [4]; 1.84 in experiment [5]; 0.537 in [6]. In addition, the composite z-score in the experiment with Sam68 (KHDRBS1) is 1.28; in [7], 0.487; in experiment [8], 0.447. In addition, the composite Z-score in experiment [1] was 0.381 (inactive).

`C=C(C)[C@@H]1CC=C(C(O)C2C=CC3C(=O)N(C)C(=O)C3N2Nc2ccc([N+](=O)[O-])cc2[N+](=O)[O-])CC1` (stereo not given in full): the composite z-score with Albumin (Bos taurus) was determined as 0.689; in experiment [2] it was 0.407; in [3], 0.158; in experiment [4], 0.583; in [5] it was 2.5; in [6], 0.005. Further, the composite z-score in the experiment on Sam68 (KHDRBS1) is 1.29; in experiment [7], 0.722; in experiment [8], 1.14. The composite Z-score in experiment [1] was -0.37 (inactive).

Regarding `COc1ccc([Si](C)(C)[C@H]2[C@H](CCO)O[C@@]3(C(=O)N(Cc4cccc(N(C=O)c5ccccc5)c4)c4ccccc43)[C@@H]2C)cc1`, the composite z-score in the experiment with Albumin (Bos taurus) was 0.291; in [2] it was 0.059; in experiment [3], -0.102; in experiment [4], 0.467; in experiment [5], 1.28; in experiment [6] it was 0.677. Besides, the figures for the composite z-score (with Sam68 (KHDRBS1); in experiment [7]; in experiment [8]) were 1.28, 0.293 and 1.15, respectively. The composite Z-score in experiment [1] is -0.313 (inactive).

As for `CCCCC(=C=CC[C@H](O)c1ccc(CO)o1)CCO`, the composite z-score was 0.86 in the experiment with Albumin (Bos taurus); -0.0544 in experiment [2]; -0.0404 in experiment [3]; 0.54 in experiment [4]; 0.143 in experiment [5]; -0.311 in experiment [6]. The composite z-score with Sam68 (KHDRBS1) amounted to 0.864; in [7] it was 0.386; in experiment [8] it was 0.689. Further, in experiment [1], the composite Z-score was -0.334 (inactive).

In the case of `C=C(CCCC)/C(=C/C[C@H](OC(=O)c1ccncc1)c1cccc(OCCO)c1)c1cnc2ccccc2c1`, the composite z-score was 0.677 with Albumin (Bos taurus); 0.211 in [2]; -0.0649 in [3]; 0.861 in [4]; 1.17 in experiment [5]; 0.423 in experiment [6]. Further, the composite z-score amounted to 1.26 with Sam68 (KHDRBS1), 0.51 in experiment [7] and 0.831 in experiment [8]. The composite Z-score in [1] was -0.12 (inactive).
